Source: PubChem BioAssay (NCI)
About 79,000 compounds went through this panel and 15% of them were active in at least one assay; those are over-represented in the sample as a whole. Activity calls are given as the source filed them. No stated cut-off is given here; in the data, active means growth inhibition above about 70%; inactive means the rest.

assay: NCI Yeast Anticancer Drug Screen. Data for the cln2 rad14 strain (AID 165);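 further: 0% = growth equal to vehicle treated cultures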; details: S. cerevisiae cln2 rad14 strain, at 50.0 µM, active compounds read high
Protocol: Growth inhibition of yeast strains with defined genetic alterations is measured as a screen for potential anti-cancer activity. Selected strains with alterations in DNA damage repair or cell cycle control were exposed to compounds and growth inhibition was measured relative to vehicle treated controls. The strain used in this assay is cln2 rad14

**Q.** With NC(=O)CC(N)C(N)=O (stereo not given) as the compound, how does the growth inhibition read?
**A.** 13.2% (inactive)

**Q.** Which growth inhibition does the source give for CCN(CC)CCNC(=O)c1ccc(C)c(OCc2ccccc2)c1[N+](=O)[O-] here?
**A.** -26.8% (inactive)

**Q.** With Cc1cc2c(=O)[nH]c(=S)[nH]c2cn1 as the compound, how does the growth inhibition read?
**A.** -0.35% (inactive)

**Q.** With CN=NNc1ccc(C#N)cc1 as the compound, how does the growth inhibition read?
**A.** -14.1% (inactive)

**Q.** With O=C1c2ccccc2-c2ccc3c4ccc5c6c(ccc(c7ccc1c2c73)c64)C(=O)c1ccccc1-5 as the compound, how does the growth inhibition read?
**A.** 30.6% (inactive)

**Q.** For CC(C)NC(N)=O, which growth inhibition is on record?
**A.** 19.1% (inactive)

**Q.** With CCN(CC)C(=O)CC1(O)CCCCC1 as the compound, how does the growth inhibition read?
**A.** -9.65% (inactive)

**Q.** Which growth inhibition does the source give for Nc1ccnc(SCCCCc2ccccc2)n1 here?
**A.** -6.15% (inactive)

**Q.** For CCN(CC)Cc1ccccc1COC(=O)c1cccc(Cl)c1, which growth inhibition is on record?
**A.** 15.8% (inactive)

**Q.** With COC(=O)C1(Cc2ccccc2)Cc2ccccc2C1 as the compound, how does the growth inhibition read?
**A.** 20.2% (inactive)

**Q.** Which growth inhibition does the source give for C[N+](C)(C)CCOC(=O)/C=C/c1cnc[nH]1 here?
**A.** 23.6% (inactive)

**Q.** Which growth inhibition does the source give for CCOC(=O)NOC1CCCCO1 (stereo not given) here?
**A.** -14.6% (inactive)

**Q.** With COC(=O)CC1(O)C(C=C(C)C)C(C(=O)OC)C(=O)C(C(=O)OC)C1C(=O)OC (stereo not given) as the compound, how does the growth inhibition read?
**A.** -3.5% (inactive)

**Q.** Which growth inhibition does the source give for CCCCC(=O)Nc1ccc(S(=O)(=O)O)c(N=NC2C(=O)N(c3ccccc3)N=C2C)c1 (stereo not given) here?
**A.** -13% (inactive)

**Q.** With O=C(c1ccccc1)[C@@H]1C[C@H](Sc2ccccc2)c2cc(Cl)ccc2N1 as the compound, how does the growth inhibition read?
**A.** 23.8% (inactive)

**Q.** With COc1ccc(NC(=O)C2C(=O)N(c3ccc(OC)cc3)C(=O)/C2=N\NC(N)=O)cc1 (stereo not given) as the compound, how does the growth inhibition read?
**A.** 11.1% (inactive)

**Q.** For CCOC(=O)Cc1cc(C)c2ccccc2n1, which growth inhibition is on record?
**A.** -19.6% (inactive)

**Q.** Which growth inhibition does the source give for CCCC(=O)OCCOc1ccccc1 here?
**A.** 7.2% (inactive)

**Q.** Which growth inhibition does the source give for CC(=O)Oc1ccc[nH]c1=O here?
**A.** 24.6% (inactive)

**Q.** For O=C1OCC2=C1C(c1ccc3c(c1)OCO3)c1cc3c(cc1O2)OCO3 (stereo not given), which growth inhibition is on record?
**A.** 5.4% (inactive)

**Q.** For O=C(O)c1cccc(C(=O)O)[n+]1[O-], which growth inhibition is on record?
**A.** 2.4% (inactive)

**Q.** With CCOc1ncc(C(O)c2ccc(F)cc2)c(OCC)n1 (stereo not given) as the compound, how does the growth inhibition read?
**A.** -52.4% (inactive)

**Q.** With CC(C)CCC(C)(C)COC(=O)c1ccc([N+](=O)[O-])cc1 (tested in a mixture with another compound) as the compound, how does the growth inhibition read?
**A.** -2.25% (inactive)

**Q.** Which growth inhibition does the source give for CC(=O)Nc1c(Nc2ccccc2)[nH]c(C)nc1=S here?
**A.** -17.4% (inactive)

**Q.** For O=c1cn[nH]c(=O)[nH]1, which growth inhibition is on record?
**A.** 10.8% (inactive)

**Q.** For Cc1ccc(S(=O)(=O)N(C)c2cc(Cl)c(I)cc2Cl)cc1, which growth inhibition is on record?
**A.** 0.25% (inactive)

**Q.** With CCCCCCCCCCCCCCCC(O)S(=O)(=O)O (stereo not given) as the compound, how does the growth inhibition read?
**A.** 0.55% (inactive)

**Q.** With O=[N+]([O-])c1ccc(N=C/C=C/Nc2ccc([N+](=O)[O-])cc2)cc1 as the compound, how does the growth inhibition read?
**A.** -8.6% (inactive)

**Q.** For COc1ccc(C(=O)CCC(=O)O)c(C)c1, which growth inhibition is on record?
**A.** 1.55% (inactive)

**Q.** Which growth inhibition does the source give for CN(C)c1noc2c1c(=O)n(C)c(=O)n2C here?
**A.** -12.1% (inactive)

**Q.** Which growth inhibition does the source give for CC/C(SC)=[N+](\C)[O-] here?
**A.** -5.6% (inactive)

**Q.** Which growth inhibition does the source give for Clc1ccc(CSc2ccc3nncc(SCc4ccc(Cl)cc4Cl)c3c2)c(Cl)c1 here?
**A.** 36.8% (inactive)

**Q.** Which growth inhibition does the source give for O=c1cc(CC2(O)CCCCC2)c2ccccc2[nH]1 here?
**A.** -58% (inactive)

**Q.** Which growth inhibition does the source give for Cc1c2c(n3c(nc4ccccc43)c1C#N)SCC2 here?
**A.** -8.5% (inactive)

**Q.** For CC1(N)CCC(C(C)(C)N)CC1 (stereo not given), which growth inhibition is on record?
**A.** -30.3% (inactive)

**Q.** With O=C(O)CC1CC(=O)OC1(c1ccccc1)c1ccccc1 (stereo not given) as the compound, how does the growth inhibition read?
**A.** 2.8% (inactive)

**Q.** For CC(O)CN1CCN(CN(CC(C)O)CC(C)O)CC1 (stereo not given), which growth inhibition is on record?
**A.** -2.65% (inactive)

**Q.** For Cc1ccc(C(=O)Nc2ccc(CP(=O)(O)O)cc2CP(=O)(O)O)cc1NC(=O)c1cccc(N)c1, which growth inhibition is on record?
**A.** 0.4% (inactive)

**Q.** For O=C1OC(/C=C/c2ccccc2)=NC/1=C\c1ccc(Cl)cc1, which growth inhibition is on record?
**A.** 13.7% (inactive)

**Q.** Which growth inhibition does the source give for CC1(C)CC23C4COC(=O)C2CCC1C3CC4=O (stereo not given) here?
**A.** -0.7% (inactive)
